Assays:
Details in all cases: concentration: 1 μM, replicates: in singlicate; n = 1
MET = test system: MET
MINK = test system: T1, MINK
T1 construct: gene MINK1

MKK7 = test system: MKK7
MKNK1 = test system: MKNK1
MKNK2 = test system: MKNK2
MLCK = test system: T2, MLCK
T2 construct: gene MYLK3

MLK1 = test system: T3, MLK1
T3 construct: gene MAP3K9

MLK2 = test system: MLK2
MLK3 = test system: MLK3
MRCKA = test system: MRCKA
MRCKB = test system: T4, MRCKB
T4 construct: gene CDC42BPB

MST1R = test system: MST1R
MST1 = test system: T5, MST1
T5 construct: gene STK4

MST2 = test system: T6, MST2
T6 construct: gene STK3

MST3 = test system: T7, MST3
T7 construct: gene STK24

MST4 = test system: MST4
MTOR = test system: MTOR
MUSK = test system: MUSK
MYLK2 = test system: MYLK2
MYLK4 = test system: MYLK4
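Note: KINOMEscan kinase panel screen.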

Compound | %Inh (MET) [%] | %Inh (MINK) [%] | %Inh (MKK7) [%] | %Inh (MKNK1) [%] | %Inh (MKNK2) [%] | %Inh (MLCK) [%] | %Inh (MLK1) [%] | %Inh (MLK2) [%] | %Inh (MLK3) [%] | %Inh (MRCKA) [%] | %Inh (MRCKB) [%] | %Inh (MST1R) [%] | %Inh (MST1) [%] | %Inh (MST2) [%] | %Inh (MST3) [%] | %Inh (MST4) [%] | %Inh (MTOR) [%] | %Inh (MUSK) [%] | %Inh (MYLK2) [%] | %Inh (MYLK4) [%]
COc1cc2nccc(Nc3ccc(OCc4ccc(NC(C)=O)cc4)cc3)c2cc1OC.Cl [GW440135] | 0 | 70 | 27 | 6 | 15 | 0 | 0 | 2 | 14 | 9 | 0 | 12 | 0 | 20 | 0 | 1 | 15 | 3 | 0 | 0
Cc1nnc(-c2ccc(C)c(-c3ccc(C(=O)O)cc3)c2)o1 [GW608005] | 0 | 0 | 13 | 0 | 0 | 0 | 0 | 0 | 0 | 0 | 0 | 17 | 0 | 0 | 0 | 0 | 0 | 5 | 2 | 3
Cc1c(Cn2c(C)nn3c(=O)cc(N4CCO[C@H](C)C4)nc23)cccc1C(F)(F)F [GSK2373690] | 0 | 0 | 0 | 3 | 9 | 9 | 0 | 14 | 3 | 0 | 0 | 41 | 2 | 7 | 0 | 0 | 57 | 28 | 2 | 99.8
Cc1ccc(-c2ccc3c(ccc4sc5c(c43)NC[C@@H](C)N=C5N(C)C)n2)cn1 | 0 | 0 | 0 | 0 | 0 | 0 | 0 | 0 | 0 | 0 | 3 | 13 | 0 | 0 | 1 | 0 | 31 | 0 | 0 | 100
Nc1n[nH]c2nnc(-c3ccccc3)c(-c3ccccc3)c12 [GW554060] | 0 | 0 | 7 | 11 | 49 | 0 | 0 | 0 | 8 | 4 | 0 | 40 | 0 | 0 | 0 | 0 | 12 | 20 | 0 | 1
CCC(=O)c1c(-c2ccccc2)c2cc(Cl)ccc2c(=O)n1Cc1cc(S(C)(=O)=O)n(CCC(C)(C)O)n1 | 0 | 0 | 0 | 0 | 0 | 7 | 3 | 0 | 24 | 0 | 0 | 36 | 21 | 10 | 0 | 0 | 0 | 17 | 5 | 2
Cc1nn2c(=O)cc(N3CCOCC3)nc2n1Cc1cccc(Cl)c1Cl [GSK2342769] | 1 | 0 | 0 | 0 | 4 | 7 | 0 | 0 | 0 | 10 | 0 | 13 | 0 | 4 | 0 | 0 | 45 | 18 | 0 | 4
Fc1cccc(CSc2nnc(-c3ccc4c(c3)CCO4)o2)c1 | 10 | 5 | 6 | 3 | 4 | 7 | 0 | 0 | 0 | 0 | 0 | 35 | 3 | 0 | 0 | 0 | 36 | 0 | 11 | 0
COc1ccc(-c2cc3c(C)nc(N)nc3n([C@H]3CC[C@H](OCCO)CC3)c2=O)cn1 | 0 | 1 | 0 | 0 | 0 | 17 | 0 | 0 | 3 | 0 | 0 | 0 | 6 | 0 | 23 | 0 | 96.3 | 0 | 2 | 7
COc1cccc(C2=C(N(C)c3ccccc3)C(=O)NC2=O)c1 [SB-334865] | 0 | 11 | 0 | 3 | 0 | 0 | 0 | 0 | 12 | 0 | 0 | 10 | 5 | 0 | 0 | 0 | 19 | 2 | 9 | 0
CCn1c(-c2nonc2N)nc2ccccc21 [SB-693162/GW549034] | 14 | 36 | 0 | 0 | 59 | 2 | 0 | 10 | 0 | 0 | 0 | 0 | 0 | 34 | 11 | 0 | 0 | 42 | 0 | 0
CCC(=O)c1c(-c2ccccc2)c2cc(Cl)ccc2c(=O)n1Cc1cc(S(C)(=O)=O)n(CC(N)=O)n1 | 0 | 14 | 0 | 0 | 0 | 0 | 0 | 10 | 1 | 0 | 0 | 0 | 0 | 0 | 0 | 0 | 40 | 0 | 0 | 0
Cn1c(=O)c(F)c(Nc2ccc(I)cc2F)c2c(=O)n(OC[C@H](O)CO)cnc21 | 12 | 0 | 0 | 4 | 0 | 0 | 19 | 25 | 9 | 20 | 0 | 0 | 19 | 0 | 0 | 0 | 0 | 8 | 1 | 0
O=C1NC(=O)C(c2ccccc2)=C1Nc1cccc(O)c1 [SB-390534] | 0 | 22 | 0 | 0 | 21 | 0 | 0 | 0 | 6 | 0 | 0 | 20 | 7 | 24 | 0 | 9 | 0 | 8 | 16 | 15
COc1cc2ncn(-c3cc(OCCCc4ccccc4)c(C(N)=O)s3)c2cc1OC [GSK205189] | 5 | 3 | 0 | 3 | 0 | 0 | 3 | 19 | 8 | 0 | 0 | 14 | 0 | 0 | 11 | 0 | 1 | 50 | 8 | 65
COc1cc2nccc(Nc3cccc(Oc4ccccc4)c3)c2cc1OC.Cl [GW284543] | 0 | 0 | 0 | 0 | 0 | 4 | 0 | 0 | 11 | 4 | 0 | 18 | 1 | 47 | 0 | 0 | 15 | 6 | 0 | 0
O=C(Nc1ccc2c(c1)OCO2)NC1CCN(c2ccnc(NCc3ccc(F)cc3)n2)CC1 [GSK1379859] | 0 | 0 | 0 | 0 | 0 | 0 | 0 | 0 | 0 | 0 | 0 | 17 | 5 | 47 | 0 | 0 | 8 | 0 | 0 | 0
Nc1ncnc2c1ncn2-c1cccc2ccccc12 [SKF-97184] | 0 | 12 | 0 | 0 | 0 | 0 | 0 | 19 | 0 | 0 | 0 | 6 | 7 | 0 | 0 | 0 | 28 | 0 | 0 | 4
Nc1nccc2scc(-c3ccc4c(c3)CCN4C(=O)Cc3ccccc3)c12 [GSK2576924] | 0 | 7 | 9 | 3 | 2 | 3 | 0 | 0 | 5 | 11 | 0 | 17 | 37 | 0 | 1 | 0 | 14 | 13 | 11 | 9
O=C(NCCNc1ccnc(Nc2ccc(F)cc2)n1)Nc1ccc2c(c1)OCO2 [GSK1379882] | 0 | 4 | 0 | 23 | 5 | 0 | 0 | 0 | 0 | 9 | 0 | 6 | 0 | 22 | 11 | 0 | 11 | 0 | 15 | 9
CC(C)(C)c1ccc(C(=O)Nc2cn3cc(-c4ccccc4)ccc3n2)cc1 | 0 | 36 | 0 | 0 | 13 | 14 | 0 | 0 | 0 | 0 | 0 | 26 | 0 | 43 | 0 | 0 | 45 | 0 | 34 | 0

Reference: paper PMC5540273 (PLoS ONE, 2017)
